Screening results (PubChem)
Only some compounds are listed: those with a hit (about 1.7% of all), similar ones and a draw of the others.
GLP1R inv ag = inverse agonists of human GLP-1 receptor | P43220 | HEK293 GLP-1R CRE-luciferase, luminescence, 24 h; GLP-1R form is constitutively active | Potency, µM (doses to about 38.3 µM), for inactives: top-dose activity change, negative = inhibition, hits mostly inhibitors | 410,000 tested, 1.6% active | AID 624417; note: % is set by controls: 0 for no effect and ±100 for the full control effect; nearly all actives have a fitted effect of over 55% in size
Target sequence (P43220 whole entry, looked up): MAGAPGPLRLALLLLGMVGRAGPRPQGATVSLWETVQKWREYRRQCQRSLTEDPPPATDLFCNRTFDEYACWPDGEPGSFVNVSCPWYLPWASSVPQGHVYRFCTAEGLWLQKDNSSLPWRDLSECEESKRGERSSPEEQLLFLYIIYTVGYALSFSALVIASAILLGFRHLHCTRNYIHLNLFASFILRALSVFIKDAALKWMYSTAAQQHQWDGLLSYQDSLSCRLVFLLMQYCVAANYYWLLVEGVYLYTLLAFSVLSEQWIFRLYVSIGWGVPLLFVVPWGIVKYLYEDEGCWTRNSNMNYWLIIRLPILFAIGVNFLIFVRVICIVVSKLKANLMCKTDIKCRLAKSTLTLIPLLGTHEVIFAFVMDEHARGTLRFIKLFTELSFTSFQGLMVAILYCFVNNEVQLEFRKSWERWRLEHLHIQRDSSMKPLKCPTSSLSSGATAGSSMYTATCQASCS
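Using stably transfected HEK293 (constitutively active GLP-1R, cAMP-luciferase reporter), compounds were incubated 24 hr and luciferase measured by luminescence.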
GLP-1R agonist = activates the human GLP-1 receptor | P43220 | HEK293 GLP-1R CRE-luciferase, luminescence, 4-6 h; cells express a hypersensitive GLP-1R form | Potency, µM (top dose mostly 45.6 µM), for the others: top-dose activation, actives largely listed as activators | 380,000 tested, 0.007% active | AID 624172; note: % of control where 0% means no effect
GLP1R cytotox = cytotoxicity counter-screen for GLP-1 receptor inverse agonists; Potency, µM (titrated, usually from 38.3 µM), for inactives: at the highest dose activity change, negative = inhibition, most hits filed as inhibitors; HEK293 cAMP-luciferase reporter cells, luminescence, 24 h; 410,000 tested, 0.13% active;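 note: loss of luciferase light is scored as toxicity; % is set by controls: 0 for no effect and ±100 for the full control effect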
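To flag toxic compounds, the library was rerun on cells for 24 hr at 37 deg C and 5% CO2. Viability-linked luminescence was captured 12 min after adding luciferase detection reagent.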
Starred values were filed as active, the others as inactive; i = inactive; u = inconclusive; x = not tested or not shown; [ ] = another dose, or the depositor's remark. Calls come from the whole dose curve; as a rule, active = well fitted curve in the direction sought with a large enough effect; inconclusive = small, poorly fitted or top-dose-only effect, or another doubt; inactive = no such curve, though single readings can be large; an effect the other way counts as inactive or inconclusive. Potency is the fitted concentration of half-maximal effect.

SMILES	GLP1R inv ag	GLP-1R agonist	GLP1R cytotox
CCc1nc2ccc(C(=O)NCCNC(C)=O)cn2c1N(C)CCCc1ccccc1	16%	0%	3%
CCN(CC)S(=O)(=O)c1ccc(N/N=C(\C)c2ccc(OC)cc2O)nc1	2.5µM*	0%	u
COCCn1c(C)cc(C(=O)CSc2nnnn2C2CCCC2)c1C	2.2µM*	-30%	-1%
COc1ccc(CCc2ccnc3ccccc23)cc1	u	38%	-1%
CC(C)NC(=O)NC(=O)COC(=O)c1c2c(nc3ccccc13)CCC2	10µM*	6%	u
OC(c1cccc(Cl)c1)c1nc(/C=C/c2ccccc2)cs1 (stereo not drawn)	u	5%	2%
Cc1ccc(-c2c(C(=O)N/N=C/c3ccc4c(c3)OCO4)nnn2-c2nonc2N)cc1	10µM*	4%	u
C[C@@H](CSc1ccc(Br)cc1)CN1CC[C@H](NC(=O)OCc2ccccc2)CCC1=O	u	-6%	-3%
Cc1ccc(CN2CCCC(CO)(Cc3ccccc3C)C2)s1 (stereo not drawn)	8.9µM*	8%	u
O=C(NC1CCCCC1)C(c1ccc(C(F)(F)F)cc1)n1c(=O)c(-c2cc3ccccc3[nH]2)nc2ccccc21 (stereo not drawn)	2.5µM*	x	i
Cc1ccc(C(=S)N2CCN(Cc3ccccc3)CC2)s1	u	11%	-2%
O=C(Nc1cccc(C(=O)O)c1)Nc1ccccc1Cl	4.5µM*	-4%	-2%
O=c1[nH]c(/C=C\c2ccc(O)c(O)c2)nc(O)c1[N+](=O)[O-]	-11%	2%	11µM*
COc1ccc2cc(C[C@@H]3CC[C@@H](CNC(N)=O)O3)ccc2c1	23%	9%	3%
Cc1cccc(-c2cccc(NC(=O)C3CCCN(C(=O)c4cccnc4)C3)c2)c1 (stereo not drawn)	u	9%	-15%
CC(C)(C)OC(=O)N(CCc1ccccc1)Cc1ccccc1OCc1cccc(NC(=O)C2CCCC2)c1	2.8µM*	-3%	4%
O=C(NC(=S)Nc1ccccn1)c1ccc(-c2ccccc2)cc1	u	2%	u
COc1ccc2oc(C(=O)OCC(=O)/C(C#N)=C(\C)N)c(C)c2c1	11%	-4%	6%
CCN(CC)S(=O)(=O)c1ccc2oc(C(=O)NCc3ccc(F)cc3)c(C)c2c1	3.5µM*	11%	-2%
CCOC(=O)c1[nH]c(C)c(CCC(=O)N2CCN(c3cccc(OC)c3)CC2)c1C	u	x	-9%
O=C(NC(=S)Nc1cc(C(F)(F)F)ccc1N1CCOCC1)c1ccco1	u	32%	u
Clc1cccc(CN2C3=NCCCN3c3ccccc32)c1	-28%	0%	-9%
Cc1ccc(Nc2nc(C(=O)N3CCC(C(=O)NCc4ccccc4)CC3)cs2)cc1	u	14%	3%
COc1ccc(C(NC(=O)CC(C)C)c2c(O)ccc3ccccc23)cc1 (stereo not drawn)	u	-3%	-26%
CCC(=O)N(C1=C(NC(C)C)C(=O)c2ccccc2C1=O)C(C)C	9%	0%	-18%
SMILES	GLP1R inv ag	GLP-1R agonist	GLP1R cytotox
COCCNC(=O)CCc1c(C)nc2c(c(C)nn2-c2ccc(C)cc2)c1C	-5%	-2%	11%
Cc1csc(NC(=O)c2ccccc2)n1	-13%	1%	1%
Cc1c(C(=O)N2CC(C)OC(C)C2)oc2ccccc12 (stereo not drawn)	0%	10%	3%
Cc1nn(Cc2ccccc2)c(C)c1NC(=O)CCCn1nc([N+](=O)[O-])c(Cl)c1C	-15%	8%	2%
CC1CCN(CCCNC(=O)c2ccc3c(=O)n(Cc4ccc(Cl)cc4)c(=S)[nH]c3c2)CC1	-14%[7.66 µM]	1%	-2%[7.66 µM]
NC(Cc1ccc(F)cc1)c1csc(Nc2cc(Oc3ccccc3)ncn2)n1 (stereo not drawn)	u	-6%	u
COc1ccc(N2CCN(C(=O)c3cc(-c4ccc(F)cc4)[nH]c3C)CC2)cc1	10µM*	7%	-8%
COc1cc(NC(=O)c2ccc(S(=O)(=O)N(C)c3ccccc3OC)cc2)cc(OC)c1	7.9µM*	3%	-9%
Cc1ccc(S(=O)(=O)N2CCN(C(=O)c3c(C)nn(-c4ccccc4)c3Cl)CC2)cc1	-8%	-1%	16%
OCCNc1nc(Nc2ccc(Br)cc2)nc2ccccc12	2µM*	-1%	5%
COc1ccc(-c2cc(C(F)(F)F)n3nc(C(=O)Nc4sc5c(c4C(=O)OC(C)C)CCC(C)C5)cc3n2)cc1 (stereo not drawn)	7%	x	-7%
Cc1cc(S(=O)(=O)N2CCN(c3ccccc3O)CC2)c(C)s1	u	20%	2%
CC(C)C(=O)Nc1cccc(COc2ccccc2CN(Cc2ccccc2)C(=O)OC(C)(C)C)c1	11µM*	5%	-3%
C/C(=N\N=C(N)N)c1ccc(Cl)c(Cl)c1	8.9µM*	-2%	u
O=C1c2ccccc2C2=Nc3ccccc3SC(c3ccc(Cl)cc3)C12 (stereo not drawn)	13µM*	1%	u
CC(C)N1[N]C(=C2C=c3cc(O)ccc3=N2)c2c(N)ncnc21	x	0%	x
CCN1CCN(c2ccc(S(=O)(=O)N3CCOCC3)cc2NC(=O)C(C)Oc2cccc(Cl)c2)CC1 (stereo not drawn)	u	30%	0%
CN(C)S(=O)(=O)c1cccc(NC(=O)C(c2ccccc2)c2ccccc2)c1	u	4%	-7%
COc1ccc(Nc2nnc(SCc3cn4c(C)cccc4n3)s2)cc1	2%	3%	u
CC(Nc1nc(N2CCNCC2)nc2ccccc12)c1ccccc1 (stereo not drawn)	11µM*	0%	u
COc1ccc(OC)c(NC(=O)c2cc3n(n2)C(C(F)(F)F)CC(c2ccc4c(c2)OCO4)N3)c1 (stereo not drawn)	0%	-7%	5%
COCC(COS(N)(=O)=O)Cc1ccccc1 (stereo not drawn)	3%	-1%	10%
COc1ccc(CCNC(=O)c2cc(S(=O)(=O)N3CCCCC3)ccc2Cl)cc1	8.9µM*	7%	20%
COc1cc2c(cc1NC(=O)COc1ccc(Br)cc1C)oc1ccccc12	-1%	x	0%
COc1cccc(C(=O)Nc2nc3ccccc3[nH]2)c1	7.9µM*	-21%	u
SMILES	GLP1R inv ag	GLP-1R agonist	GLP1R cytotox
N#CC1(Cc2ccccc2)c2ccccc2C=CN1C(=O)c1ccccc1 (stereo not drawn)	8.9µM*	-6%	8%
O=C(c1cn(-c2ccccc2)nc1-c1cccs1)N(CCO)Cc1ccccc1	11µM*	17%	-8%
Cc1ccc(CN2CCC(CNC(=O)Nc3ccc(Cl)cc3)C2)cc1 (stereo not drawn)	-28%	x	-18%
CCCCN1CCCC[C@H]1C(=O)Nc1c(C)cccc1C	x	6%	x
COC(=O)c1ccc(N2C(=O)CC(SCC(=O)Nc3ccc(OC)cc3)C2=O)cc1 (stereo not drawn)	11%	0%	0%
CC(C)CNC(=O)COC(=O)c1c2c(nc3ccccc13)/C(=C\c1cccs1)CC2	4.5µM*	-9%	i
